According to PubChem BioAssay (NCI):
About 83,000 compounds went through this panel and 20% of them were active in at least one assay; those are over-represented in the sample as a whole.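 Testing used 96-well plates and a 48-hour single-concentration exposure. Example: -40 means 40% of the starting cells died.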 Values without a mark were called inactive. Calls of active or inactive are those of the source. How the source made its calls: active means growth percent below 10; inactive means the rest.

Each molecule was assayed on CAKI-1 renal (assay: NCI-60 one-dose screen, 48 h (100 = growth as untreated, 0 = no growth, -100 = all killed)). Conditions: 10 µM unless noted.

SMILES	growth
COc1cc(C2CC(c3cccc(Nc4ccnc5cc(Cl)ccc45)c3)=NN2c2ccccc2)cc(OC)c1OC (stereo not given)	8.35% (active)
CCCCCCCCCCCCCCCc1cc(O)ccc1[N+](=O)[O-]	72.9%
Nc1nc2c(c3ncccc13)C(c1ccccc1)Cc1ncccc1-2 (stereo not given)	77.2%
O=C1/C(=C\c2cccn2C(=O)c2ccccc2)c2ccccc2N1c1c(Cl)cccc1Cl	87.8%
Cc1ccc(C2CC(c3cccs3)=NN2c2ccc(S(N)(=O)=O)cc2)s1 (stereo not given)	86.7%
Nc1nc(N)c2c(n1)NC(c1sc(Cl)nc1Cl)CC(c1ccccc1)=N2 (stereo not given)	44.8%
C=CCn1c(C)nc2cc(Nc3nc(N4CCCC4)nc4nc[nH]c34)ccc21	89%
Cc1cc(C)c2c(n1)sc1c(Nc3ccc(OCc4ccccc4)cc3)ncnc12	97.5%
CCN(CC)C(Cl)=Nc1ccc(Cl)cc1	103%
Cc1nc2ccc(Nc3nc(N4CCOCC4)nc(N4CCN(C)CC4)n3)cc2n1Cc1ccccc1	102%
CC(=O)c1c(C)nc(-c2cc(C)cc(Cl)c2)nc1-c1cccc(Oc2ccccc2)c1	68.2%
CCOC(=O)C1=C(C)NC(SCc2nnc(-c3ccc(Cl)cc3)o2)=NC1c1ccc(Cl)cc1 (stereo not given)	61.6%
Cc1cc(C)c2c(NC(=O)Nc3ccc(Cl)c(Cl)c3)n[nH]c2n1	91.6%
Brc1ccccc1Cn1c(-c2cncs2)nc2ccccc21	74.4%
CC(C)(C)c1ccc(Cn2c(-c3nonc3N)nc3ccccc32)cc1	62.2%
